Results from publication PMC4081100, “A DNA-binding-site landscape and regulatory network analysis for NAC transcription factors in Arabidopsis thaliana”.

How the values were obtained:
Experiment in all cases: universal protein binding microarray (PBM); transcription factors of Arabidopsis thaliana; high values mean tight binding
GST-ANAC092(1-176) = target: T1, GST-ANAC092(1-176) (Arabidopsis thaliana, UniProt Q9FKA0 1-176); details: protein: recombinant; tags: GST; chain copies: 2; dsDNA, one strand shown
T1 sequence: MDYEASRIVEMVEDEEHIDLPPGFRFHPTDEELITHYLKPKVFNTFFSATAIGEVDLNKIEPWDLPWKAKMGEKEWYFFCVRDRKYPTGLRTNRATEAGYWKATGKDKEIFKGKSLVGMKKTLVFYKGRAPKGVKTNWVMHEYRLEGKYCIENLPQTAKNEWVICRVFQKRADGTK
Method in brief: (§1)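 Protein amounts were determined by A280 or anti-GST western blot after glutathione–Sepharose 4B purification of GST-tagged proteins induced in cells, with zinc acetate included for zinc-finger proteins. Duplicate runs at 200 to 500 nM final were done on custom all-10-mer Agilent 4 × 180K arrays made double-stranded by primer extension. The normalised enrichment score (E-score) over gapped and ungapped 8-mers is the measure of binding.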

GST-ANAC055(1-171) = target: T2, GST-ANAC055(1-171) (Arabidopsis thaliana, UniProt Q9LDY8 1-171); details: protein: recombinant; tags: GST; chain copies: 2; dsDNA, one strand shown
T2 sequence: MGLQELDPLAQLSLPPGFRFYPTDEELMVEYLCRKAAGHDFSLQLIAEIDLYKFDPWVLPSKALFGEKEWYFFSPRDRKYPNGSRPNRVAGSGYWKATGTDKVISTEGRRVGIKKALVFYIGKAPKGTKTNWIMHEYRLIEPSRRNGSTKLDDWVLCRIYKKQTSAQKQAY
Method in brief: as §1

GST-ATAF1 NAC domain = target: T3, GST-ATAF1 NAC domain (Arabidopsis thaliana, UniProt Q39013 7-158); details: protein: recombinant; tags: GST; chain copies: 2; dsDNA, one strand shown
T3 sequence: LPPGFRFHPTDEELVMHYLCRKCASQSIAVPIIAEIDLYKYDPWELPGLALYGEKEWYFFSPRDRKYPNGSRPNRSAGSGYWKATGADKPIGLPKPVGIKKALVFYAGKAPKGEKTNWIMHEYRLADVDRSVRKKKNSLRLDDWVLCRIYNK
Method in brief: as §1

[1] = target: T4, GST-ANAC092(1-285) full length (Arabidopsis thaliana, UniProt Q9FKA0 1-285); details: protein: recombinant; tags: GST; chain copies: 2; dsDNA, one strand shown
T4 sequence: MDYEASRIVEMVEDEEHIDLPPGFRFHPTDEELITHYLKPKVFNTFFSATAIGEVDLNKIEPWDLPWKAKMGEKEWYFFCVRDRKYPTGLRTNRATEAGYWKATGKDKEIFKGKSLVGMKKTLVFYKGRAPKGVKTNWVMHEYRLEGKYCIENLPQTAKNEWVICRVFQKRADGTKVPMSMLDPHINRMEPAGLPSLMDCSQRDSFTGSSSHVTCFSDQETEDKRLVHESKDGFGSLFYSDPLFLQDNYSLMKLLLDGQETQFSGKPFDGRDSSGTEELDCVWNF
Method in brief: as §1

GST-NST2(1-184) = target: T5, GST-NST2(1-184) (Arabidopsis thaliana, UniProt Q9M274 1-184); details: protein: recombinant; tags: GST; chain copies: 2; dsDNA, one strand shown
T5 sequence: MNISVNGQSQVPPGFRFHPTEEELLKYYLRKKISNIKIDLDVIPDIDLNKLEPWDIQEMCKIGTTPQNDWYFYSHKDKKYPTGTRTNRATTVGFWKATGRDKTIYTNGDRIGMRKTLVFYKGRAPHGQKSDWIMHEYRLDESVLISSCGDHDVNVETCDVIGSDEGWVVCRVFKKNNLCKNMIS
Method in brief: as §1

GST-SND1(1-203) = target: T6, GST-SND1(1-203) (Arabidopsis thaliana, UniProt Q9LPI7 1-203); details: protein: recombinant; tags: GST; chain copies: 2; dsDNA, one strand shown
T6 sequence: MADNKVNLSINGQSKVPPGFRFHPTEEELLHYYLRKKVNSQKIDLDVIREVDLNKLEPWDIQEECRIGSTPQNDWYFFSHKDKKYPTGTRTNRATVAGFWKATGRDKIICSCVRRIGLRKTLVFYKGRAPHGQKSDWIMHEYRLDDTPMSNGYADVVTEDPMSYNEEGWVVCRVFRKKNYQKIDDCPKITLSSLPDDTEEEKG
Method in brief: as §1

GST-VND3 NAC domain = target: T7, GST-VND3 NAC domain (Arabidopsis thaliana, UniProt Q9FH59 12-162); details: protein: recombinant; tags: GST; chain copies: 2; dsDNA, one strand shown
T7 sequence: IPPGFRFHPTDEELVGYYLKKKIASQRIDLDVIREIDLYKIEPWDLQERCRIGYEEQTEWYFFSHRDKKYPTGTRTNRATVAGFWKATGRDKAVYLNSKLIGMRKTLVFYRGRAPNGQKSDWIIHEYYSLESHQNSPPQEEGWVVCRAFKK
Method in brief: as §1

GST-VND7 NAC domain = target: T8, GST-VND7 NAC domain (Arabidopsis thaliana, UniProt Q9C8W9 9-158); details: protein: recombinant; tags: GST; chain copies: 2; dsDNA, one strand shown
T8 sequence: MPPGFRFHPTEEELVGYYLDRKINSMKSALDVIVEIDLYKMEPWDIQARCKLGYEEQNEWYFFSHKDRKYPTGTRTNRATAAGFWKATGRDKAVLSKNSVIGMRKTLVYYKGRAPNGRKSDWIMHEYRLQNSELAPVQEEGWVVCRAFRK
Method in brief: as §1

GST-ANAC019 NAC domain = target: T9, GST-ANAC019 NAC domain (Arabidopsis thaliana, UniProt Q9C932 14-162); details: protein: recombinant; tags: GST; chain copies: 2; dsDNA, one strand shown
T9 sequence: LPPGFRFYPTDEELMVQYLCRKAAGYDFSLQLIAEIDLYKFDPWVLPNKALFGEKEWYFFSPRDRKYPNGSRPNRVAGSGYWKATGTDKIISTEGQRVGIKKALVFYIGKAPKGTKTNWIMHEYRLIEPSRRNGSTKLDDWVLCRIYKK
Method in brief: as §1

GST-NAP(1-166) = target: T10, GST-NAP(1-166) (Arabidopsis thaliana, UniProt O49255 1-166); details: protein: recombinant; tags: GST; chain copies: 2; dsDNA, one strand shown
T10 sequence: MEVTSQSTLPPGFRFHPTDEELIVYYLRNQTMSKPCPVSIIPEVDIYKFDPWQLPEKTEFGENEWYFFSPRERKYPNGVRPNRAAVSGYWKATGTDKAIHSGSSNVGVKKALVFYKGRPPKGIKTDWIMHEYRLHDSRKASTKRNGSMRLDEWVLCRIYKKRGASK
Method in brief: as §1

GST-NTL8 NAC domain = target: T11, GST-NTL8 NAC domain (Arabidopsis thaliana, UniProt Q9XIN7 14-156); details: protein: recombinant; tags: GST; chain copies: 2; dsDNA, one strand shown
T11 sequence: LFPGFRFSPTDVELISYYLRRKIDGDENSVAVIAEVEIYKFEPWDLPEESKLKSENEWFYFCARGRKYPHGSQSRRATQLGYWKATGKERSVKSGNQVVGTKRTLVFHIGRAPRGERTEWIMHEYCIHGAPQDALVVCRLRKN
Method in brief: as §1

GST-NTL6(1-168) = GST-NTL6(1-168) (Arabidopsis thaliana, UniProt Q9SCK6 1-168); details: protein: recombinant; tags: GST; chain copies: 2; dsDNA, one strand shown
Method in brief: as §1

GST-WRKY1(266-371) = GST-WRKY1(266-371) (Arabidopsis thaliana, UniProt Q9SI37 266-371); details: protein: recombinant; tags: GST; dsDNA, one strand shown
Method in brief: as §1

Sequence of GST-NTL6(1-168) (Q9SCK6 1-168): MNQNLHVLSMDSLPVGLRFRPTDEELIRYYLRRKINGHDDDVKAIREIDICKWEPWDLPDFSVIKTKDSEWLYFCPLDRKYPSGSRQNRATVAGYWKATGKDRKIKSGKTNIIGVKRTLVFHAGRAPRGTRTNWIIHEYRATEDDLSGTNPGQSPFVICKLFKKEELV
Sequence of GST-WRKY1(266-371) (Q9SI37 266-371): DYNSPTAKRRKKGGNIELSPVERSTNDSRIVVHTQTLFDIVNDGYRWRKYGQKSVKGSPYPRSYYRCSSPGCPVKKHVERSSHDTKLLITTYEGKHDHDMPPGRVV

| Sequence | binding signal (GST-ANAC092(1-176)) | binding signal (GST-ANAC055(1-171)) | binding signal (GST-ATAF1 NAC domain) | binding signal [1] | binding signal (GST-NST2(1-184)) | binding signal (GST-SND1(1-203)) | binding signal (GST-VND3 NAC domain) | binding signal (GST-VND7 NAC domain) | binding signal (GST-ANAC019 NAC domain) | binding signal (GST-NAP(1-166)) | binding signal (GST-NTL8 NAC domain) | binding signal (GST-NTL6(1-168)) | binding signal (GST-WRKY1(266-371)) |
| --- | --- | --- | --- | --- | --- | --- | --- | --- | --- | --- | --- | --- | --- |
| ACAAGTTA | 0.362 E-score | 0.106 E-score | 0.162 E-score | 0.41 E-score | 0.194 E-score | 0.216 E-score | 0.152 E-score | 0.146 E-score |  |  |  |  |  |
| CTACGCAA | 0.427 E-score | 0.207 E-score | 0.267 E-score | 0.447 E-score | 0.364 E-score | 0.488 E-score | 0.365 E-score | 0.349 E-score | 0.316 E-score | 0.196 E-score | 0.126 E-score |  |  |
| ACGTTACC | 0.458 E-score | 0.197 E-score | 0.195 E-score | 0.467 E-score | 0.331 E-score | 0.462 E-score | 0.249 E-score | 0.176 E-score | 0.263 E-score | 0.218 E-score | 0.384 E-score |  |  |
| GTACGCGA | 0.245 E-score | 0.0563 E-score | 0.234 E-score | 0.4 E-score | 0.129 E-score | 0.288 E-score | 0.11 E-score | 0.133 E-score |  | 0.188 E-score |  |  |  |
| AGTCAAAC |  | 0.103 E-score | 0.109 E-score |  | 0.0701 E-score | 0.126 E-score | 0.103 E-score |  | 0.0687 E-score | 0.0582 E-score | 0.07 E-score | 0.0896 E-score | 0.491 E-score |
| CACGCTAC | 0.46 E-score | 0.0982 E-score | 0.167 E-score | 0.476 E-score | 0.298 E-score | 0.441 E-score | 0.0671 E-score | 0.135 E-score | 0.167 E-score |  |  |  |  |
| AGCGTAAA | 0.223 E-score |  | 0.12 E-score | 0.241 E-score | 0.244 E-score | 0.413 E-score | 0.15 E-score | 0.119 E-score | 0.0508 E-score | 0.126 E-score |  |  |  |
| AAGGTCAA | 0.138 E-score | 0.106 E-score | 0.146 E-score | 0.0845 E-score | 0.0822 E-score | 0.144 E-score | 0.101 E-score |  |  |  | 0.0854 E-score | 0.252 E-score | 0.484 E-score |
| TTGACCAA | 0.232 E-score | 0.0923 E-score | 0.066 E-score | 0.226 E-score |  | 0.0845 E-score | 0.0958 E-score |  | 0.063 E-score |  |  |  | 0.491 E-score |
| GGTCAAAA | 0.0966 E-score | 0.0727 E-score |  |  |  | 0.123 E-score | 0.0741 E-score |  |  |  | 0.116 E-score | 0.101 E-score | 0.478 E-score |
| CAGTCAAC | 0.0753 E-score |  | 0.084 E-score |  |  | 0.0832 E-score | 0.0605 E-score |  |  |  |  |  | 0.491 E-score |
| TCGGTCAA | 0.132 E-score | 0.0819 E-score |  |  | 0.0703 E-score | 0.0612 E-score | 0.0724 E-score |  |  | 0.097 E-score |  | 0.0645 E-score | 0.49 E-score |
| ACGGCACT | 0.331 E-score | 0.449 E-score | 0.454 E-score | 0.393 E-score | 0.187 E-score | 0.174 E-score | 0.402 E-score | 0.453 E-score | 0.467 E-score | 0.425 E-score | 0.0691 E-score |  |  |
| ATGCGTAA | 0.319 E-score | 0.108 E-score | 0.115 E-score | 0.356 E-score | 0.243 E-score | 0.436 E-score | 0.217 E-score | 0.188 E-score |  | 0.175 E-score |  |  |  |
| CAAAAGTC | 0.0755 E-score | 0.138 E-score | 0.222 E-score | 0.112 E-score | 0.252 E-score | 0.133 E-score | 0.141 E-score |  |  |  |  | 0.0864 E-score | 0.432 E-score |
| ATGGCGTA | 0.393 E-score |  | 0.185 E-score | 0.426 E-score | 0.299 E-score | 0.452 E-score | 0.149 E-score | 0.192 E-score |  | 0.184 E-score |  |  |  |
